An excerpt weighted towards active compounds, which were near 6% of everything screened.
D3 ag: D3 dopamine receptor (human) agonism. 0.58% of 410,000 active. max activation, %. D3R DiscoveRx beta-arrestin cells, luminescence, 90 min; in the data active = max activation above about 30%; note: 0% is about no effect
Target sequence (P35462 whole entry, looked up): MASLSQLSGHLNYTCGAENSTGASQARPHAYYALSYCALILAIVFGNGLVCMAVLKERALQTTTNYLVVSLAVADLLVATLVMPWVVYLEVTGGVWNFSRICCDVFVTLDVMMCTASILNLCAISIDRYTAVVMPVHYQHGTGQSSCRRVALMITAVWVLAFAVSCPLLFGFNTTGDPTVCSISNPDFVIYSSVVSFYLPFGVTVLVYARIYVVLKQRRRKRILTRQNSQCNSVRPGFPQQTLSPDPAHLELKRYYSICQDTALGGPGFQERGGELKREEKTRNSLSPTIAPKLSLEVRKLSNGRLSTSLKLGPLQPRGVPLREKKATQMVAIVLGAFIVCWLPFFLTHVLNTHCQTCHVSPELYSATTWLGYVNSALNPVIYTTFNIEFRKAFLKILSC
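Agonist-mode cell screen: cells plated at 1500/well and incubated overnight at 37 °C, then exposed to library compounds for 90 min at 37 °C. Detection reagent was added for 30–60 min at room temperature, and luminescence was read.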
D1 antagonist: blocks dopamine activation of the human D1 receptor; HEK293 TREx D1 cells, calcium flux, dopamine EC80; active compounds read low; 3.2% of 360,000 active; activity change, negative = inhibition, % at 10 µM; P21728; in the data active = activity change below about -30%; note: % is set by controls: 0 for no effect and ±100 for the full control effect
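Compound effects on dopamine-evoked calcium signalling were measured in tetracycline-induced HEK293 Trex D1 cells. Dopamine at EC80 followed a 180 s compound pre-read, and fluorescence was tracked kinetically for 180 s more.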
D1 ag: activates the human D1 dopamine receptor | HEK293 T-REx D1 cells, calcium flux, agonist mode | AID 504660 | 1% of 360,000 active | P21728 | activation, % at 2 µM; in the data active = activation above about 30%; note: 0% is about no effect
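Inducible HEK293 T-REx D1 cells, force-coupled to calcium signalling, were plated at 4000 cells/well with tetracycline and held overnight at 30 C. After no-wash calcium dye loading, compound-evoked calcium rise over 180 s flagged agonists.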
D1 potentiator: human D1 dopamine receptor positive modulation. AID 504651. potentiation, % at 10 µM. 0.036% of 360,000 active. HEK293 TREx D1 cells, calcium flux, dopamine EC20 potentiation. P21728; in the data active = potentiation above about 30%; note: 0% is about no effect
D3 antag: D3 dopamine receptor (human) antagonism | P35462 | D3R cells, DiscoveRx beta-arrestin luminescence, antagonist mode; active compounds read low | max response, negative = inhibition, % | 2.5% of 360,000 active; in the data active = max response below about -50%; inconclusive = no clear call, values can overlap the other calls; note: % is set by controls: 0 for no effect and ±100 for the full control effect
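Cells plated overnight at 1500 cells/well, then exposed to library compounds with dopamine controls for 90 minutes at 37 degrees C. DiscoveRx reagent added for 30–60 minutes at room temperature; luminescence read, quantitative HTS format.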
Starred values were filed as active, the others as inactive; ? = inconclusive; . = not tested or not shown; ! = not confirmed by another sample.

SMILES | D3 ag | D1 antagonist | D1 ag | D1 potentiator | D3 antag
CCc1ccc2n(-c3ccc(OC)cc3)c([S-])c(C(=O)Nc3cc(C)cc(C)c3)[n+]2c1 | 0 | 13 | 2 | -1 | 4
CN(C)S(=O)(=O)c1cccc(NC(=S)N/N=C/c2cc(Br)ccc2O)c1 | 6 | -11 | 47* | -18 | ?
CCCNC(=O)C1(C)CCN(CCC(=O)c2ccc(Br)cc2)C1 (stereo not drawn) | -8 | . | . | . | -19
CC(C)Oc1ccc(/C=N/NC(=O)c2nnn(-c3nonc3N)c2CN(C)c2ccccc2)cc1 | 7 | 13 | 10 | 12 | 7
CCOC(=O)c1cnc2ccc(C)cc2c1Nc1ccc(N(CC)CC)cc1 | -4 | 4 | 2 | 0 | .
Cc1ccccc1NC(=O)N1CCC(NC(=O)C2CCCCC2)CC1 | 19 | -14 | 2 | 5 | 0
CCOC(=O)C(Cc1ccccc1)NC(=O)CCc1nnc2ccc(N3CCOCC3)nn12 (stereo not drawn) | 8 | -30* | 2 | -6 | -6
Cn1c(=O)c2c(-c3ccccc3)n3c(c2n(C)c1=O)C(c1ccco1)Nc1ccccc1-3 (stereo not drawn) | -12 | -31* | 1 | 2 | .
CCN(CC)c1ccc2cc(S(=O)(=O)c3ccc(C)cc3)c(=O)oc2c1 | 4 | -3 | 120* | 2 | 1
C[C@H](N)C(=O)N[C@@H](C)P(=O)(O)O | 3 | . | . | . | .
COCCn1c(SCC(=O)c2c(N)n(C3CC3)c(=O)[nH]c2=O)nnc1-c1cccc(C)c1 | 2 | 6 | 2 | -10 | 5
COc1c(Cl)cc(Cl)cc1/C=C(\C#N)c1nc2ccccc2[nH]1 | -16 | -61* | 12 | -7 | .
COc1cc(OC)cc(C(=O)Nn2c(C)nc3ccccc3c2=O)c1 | 3 | -21 | 2 | -2 | 10
COc1cc(OC)nc(-n2ncc(Br)c(Br)c2=O)n1 | -30 | 6 | 2 | -4 | -86*
CN(C)S(=O)(=O)N1CCC(Oc2ccc(C(=O)N3CCCCCC3)cc2)CC1 | 3 | . | . | . | -2
NS(=O)(=O)c1ccc(NC(=S)NCc2ccccc2Cl)cc1 | -8 | -9 | 9 | 11 | -68*
CC(=O)N1CCOc2cc(S(=O)(=O)NCc3ccccc3Cl)c(C)cc21 | -30 | 3 | -1 | 1 | .
O=C(NC(c1ccc(Cl)cc1)c1ccsc1)C1CCN(Cc2cccc(C(F)(F)F)c2)CC1 (stereo not drawn) | -21 | . | . | . | -93*
Cc1ccc([N+](=O)[O-])c(OCCCN2CCC(Cc3ccccc3)CC2)c1 | -1 | . | . | . | -95*
Cn1c(=O)[nH]c(=O)c2c1nc(NN)n2CCOc1ccccc1 | 7 | 0 | 0 | 7 | 13
O=C(Nc1ccnn1C1CCN(Cc2ccc3nonc3c2)CC1)c1cccc(F)c1 | -7 | -39* | 8 | 1 | -22
Cc1cccc(N2CCN(S(=O)(=O)c3ccc(S(=O)(=O)N4CCCC4)cc3)CC2)c1C | 0 | -2 | 3 | 2 | 3
COCCCNc1nc2c(S(=O)(=O)c3ccc(C)c(C)c3)nnn2c2ccc(Cl)cc12 | -1 | -66* | 2 | -7 | .
Brc1[nH]nc2ccccc12 | -12 | -33* | 2 | -5 | -10
CC(C(=O)Nc1cc(Cl)cc(Cl)c1)N1CCCC1 (stereo not drawn) | -16 | -29 | 33* | -13 | -110*
SMILES | D3 ag | D1 antagonist | D1 ag | D1 potentiator | D3 antag
Cc1ccc(NC(=O)Cn2c(-c3nonc3N)nc3ccccc32)c(Br)c1 | 4 | -10 | 2 | 5 | .
CSc1ccccc1-n1nnnc1SCc1ccccc1 | -7 | -6 | 46* | -1 | -4
Cc1ccccc1NC(=O)C1CCN(C(=O)c2cnn(-c3ccccc3)c2-n2cccc2)CC1 | 6 | 16 | -3 | -2 | .
O=C(Cc1ccc2c(c1)OCCO2)N1CCN(S(=O)(=O)c2cccc(Cl)c2Cl)CC1 | 9 | -28 | 13 | -6 | 12
COc1cc(OC)cc(C(=O)OCC(=O)NCCCc2ccccc2)c1 | 0 | 14 | 2 | 1 | -11
Cc1ccc(-c2cc(C(=O)NCCN3CCOCC3)c3ccccc3n2)o1 | 4 | -2 | 5 | 3 | 14
CCN(CC)C(=O)c1cccc(-c2csc(C(O)c3ccc(F)c(F)c3)n2)c1 (stereo not drawn) | 8 | . | . | . | 58
Cc1ccc(NC(=O)Cn2c(-c3ccc(F)cc3)cnc2SCC(=O)Nc2c(C)cccc2C)cc1 | -10 | -18 | 1 | -9 | -71*
Cn1cccc1CNCc1ccccc1Cl | -31 | 22 | 1 | -6 | -64*
Cc1cc2ccccn2c1C(=O)c1ccccc1F | -8 | -13 | 3 | -4 | -13
CCN(c1ccccc1)S(=O)(=O)c1ccc(OC)c(NC(=O)CNCCc2ccccc2)c1 | -16 | -33* | 22 | -13 | 0
COc1ccccc1C(=O)NCCC(=O)NCCC12CC3CC(CC(C3)C1)C2 | -8 | -31* | 2 | -6 | -22
O=S(=O)(c1ccc(SCCOc2cccc(Br)c2)nc1)N1CCCC1 | 3 | -15 | 18 | 2 | 14
CCOc1ccc(NC(=O)NCCN2CCN(c3cccc(C)c3C)CC2)cc1 | 63* | -16 | 29 | -8 | -59*
CCc1ccccc1NC(=O)CSc1ncc2c(n1)-c1cc(Cl)ccc1N(Cc1ccccc1)S2(=O)=O | -2 | -50* | 1 | 1 | .
CCOc1ccccc1C1CC(=O)Oc2c1c(=O)n(C)c1ccccc21 (stereo not drawn) | -3 | 10 | 1 | -4 | .
O=C1Nc2c(c(=O)[nH]c(=O)n2-c2ccc(Cl)cc2)C1(NS(=O)(=O)c1ccccc1)C(F)(F)F (stereo not drawn) | 2 | 11 | 0 | -2 | .
CN(Cc1ccccc1)C(=O)c1cccc(NC(=O)Cc2ccc(NC(=O)C3CCN(C(=O)CCc4ccccc4)CC3)cc2)c1 | 78* | . | . | . | 44
CC(=Nc1cccc(C)c1)c1sc2ccccc2c1O | 2 | 3 | 23 | -1 | -24
Cc1cc(=O)oc2c3c(cc(OCC(=O)NCc4ccccc4)c12)OC(C)(C)CC3 | 13 | -32* | 2 | -6 | 5
CC(C)(C)NC(=O)c1cccc2c1OC(C)(C)C2 | 49* | -10 | 3 | -1 | 9
COCCNC(=S)Nc1ccc(Cl)c(Cl)c1 | 0 | -9 | 18 | -5 | 26
S=C(NCc1ccccc1)N1CCN(c2ccccc2)CC1 | 0 | -31* | 7 | -8 | -3
COc1ccc(C2CNC(=O)C2)cc1OC1CCCC1 (stereo not drawn) | 8 | -42*! | 1 | 2 | -8
